Structures are written as SMILES.
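Also: values are mean percent inhibition of PDGFRA.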

The target in this test is Platelet-derived growth factor receptor alpha (Homo sapiens) (UniProt P16234). The following applies: at 1 µM.
Chain of Platelet-derived growth factor receptor alpha (Homo sapiens) (P16234 whole entry): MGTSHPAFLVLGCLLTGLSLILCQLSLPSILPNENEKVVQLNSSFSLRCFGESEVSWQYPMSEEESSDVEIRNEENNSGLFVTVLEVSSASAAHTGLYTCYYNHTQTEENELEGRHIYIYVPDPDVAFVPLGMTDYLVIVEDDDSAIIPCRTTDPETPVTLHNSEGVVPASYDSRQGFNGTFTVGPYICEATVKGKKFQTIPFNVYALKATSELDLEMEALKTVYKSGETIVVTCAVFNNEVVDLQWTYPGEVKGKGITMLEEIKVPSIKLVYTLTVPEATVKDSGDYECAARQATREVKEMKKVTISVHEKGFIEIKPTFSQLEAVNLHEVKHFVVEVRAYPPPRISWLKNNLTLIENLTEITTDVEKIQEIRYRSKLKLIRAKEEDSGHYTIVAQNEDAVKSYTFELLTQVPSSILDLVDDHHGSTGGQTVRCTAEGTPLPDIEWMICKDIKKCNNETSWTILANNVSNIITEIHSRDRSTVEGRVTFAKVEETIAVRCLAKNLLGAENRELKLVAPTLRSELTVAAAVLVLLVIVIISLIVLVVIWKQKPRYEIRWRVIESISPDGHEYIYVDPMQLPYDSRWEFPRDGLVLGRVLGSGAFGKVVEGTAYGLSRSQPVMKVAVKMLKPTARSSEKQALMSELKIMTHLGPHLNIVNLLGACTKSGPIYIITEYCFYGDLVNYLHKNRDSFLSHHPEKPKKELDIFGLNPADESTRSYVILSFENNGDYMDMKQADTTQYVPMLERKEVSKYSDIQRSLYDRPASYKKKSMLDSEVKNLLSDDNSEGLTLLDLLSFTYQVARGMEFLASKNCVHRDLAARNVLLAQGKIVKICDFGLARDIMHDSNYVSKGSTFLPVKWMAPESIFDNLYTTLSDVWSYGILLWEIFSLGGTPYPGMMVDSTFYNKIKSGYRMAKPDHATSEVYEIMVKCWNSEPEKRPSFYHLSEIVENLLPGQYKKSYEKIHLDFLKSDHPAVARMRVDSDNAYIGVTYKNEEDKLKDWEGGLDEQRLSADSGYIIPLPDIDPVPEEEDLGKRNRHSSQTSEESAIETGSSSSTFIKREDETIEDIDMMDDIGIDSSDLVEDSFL
The molecule `O=C1NC(=O)C(c2cccc(Cl)c2)=C1Nc1ccc(Cl)c(C(=O)O)c1` showed an inhibition of 9.61%. `CCc1cccc(CC)c1/C=C/c1cncc(C(=O)NC)c1` registered an inhibition of 7.82%. Next, `C/C(Nc1ccc(S(N)(=O)=O)cc1)=C1/C(=O)Nc2ccccc21`: 53.2%; `Cc1ccc(C(=O)NC2CCC2)cc1-c1ccc(C(=O)NCC2CC2)cc1`: 4.53%; `O=C(Nc1n[nH]c2cc(-c3ccccc3)ccc12)C1CC1`: 20.4%.

Consider `NS(=O)(=O)c1ccc(N/N=C2\C(=O)Nc3ccc(-c4cnco4)cc32)cc1`, for which the inhibition is 49.8%. The result for `COc1cc(C)c(N(C)C(=O)CN(C)C)cc1Nc1nc(Nc2cccc(F)c2C(N)=O)c2cc[nH]c2n1` reads 7.22%; that for `CN1CCN(CCCNc2nc3ccc(Oc4ccc(NC(=O)Nc5cc(C(F)(F)F)ccc5F)cc4)cc3[nH]2)CC1`, 76.4%. Next, `Fc1ccc(-c2ncn(C3CCNCC3)c2-c2ccnc(Oc3ccc(F)c(F)c3)n2)cc1`: 14.7%.

As for `Cc1ccc(C(=O)NC(C)C)cc1-c1ccc(C(=O)NCC2CC2)cc1`, the inhibition worked out at 2.31%. Next, `N#Cc1ccc(Oc2nccc(-c3c(-c4ccc(F)cc4)ncn3C3CCNCC3)n2)cc1`: 10.1%. Next, `NC(=O)Cc1ccccc1Oc1nccc(-c2c(-c3ccc(F)cc3)ncn2C2CCNCC2)n1`: 7.12%; `c1ccc(Oc2ccc(Nc3ncc(-c4ccccc4)o3)cc2)cc1`: 11.5%. Next, `Fc1ccc(-c2ncn(C3CCNCC3)c2-c2ccnc(Oc3ccc4c(c3)OCO4)n2)cc1`: 15.7%.

In the case of `COc1ccc(C2=C(N3CCc4ccccc43)C(=O)NC2=O)cc1`, the inhibition amounted to 16.3%. The result for `C#Cc1cccc(Nc2ncnc3ccc(OCCCCNCCS(C)(=O)=O)cc23)c1` reads 30.4%.

These data come from ChEMBL document CHEMBL1961873, “Compounds: GSK PKIS; Assays: Nanosyn kinase panel” (2012).
